Nine compounds from PubChem BioAssay (NCI) can be followed below.

Assay [1] in a line: NCI Yeast Anticancer Drug Screen. Data for the rad50 strain (AID 155).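 Also: 0% = growth of vehicle-only cultures of the same strain.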 As to conditions: S. cerevisiae rad50 strain growth inhibition, stronger effect = higher value. The procedure, abridged: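 Compounds were tested on a yeast strain with an engineered DNA damage repair alteration; the reported value is growth inhibition normalised to vehicle treatment.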
The nature of assay [2]: NCI Yeast Anticancer Drug Screen. Data for the mec2-1 strain (AID 157). The note with it: S. cerevisiae mec2-1 strain, stronger effect = higher value. An outline of the steps: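 Cells of the genetically defined mec2-1 yeast strain are incubated with test compound. Inhibition of growth is calculated against vehicle-treated controls.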
Assay [3] can be described thus: NCI Yeast Anticancer Drug Screen. Data for the sgs1 mgt1 strain (AID 161).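 Also: 0% = growth of cultures given vehicle only.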 The note with it: S. cerevisiae sgs1 mgt1 strain, stronger effect = higher value. An outline of the steps: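 Mutant yeast exposed to compound; growth scored against vehicle-only wells.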
The nature of assay [4]: NCI Yeast Anticancer Drug Screen. Data for the cln2 rad14 strain (AID 165).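 Also: 0% = growth equal to vehicle treated cultures.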 The note with it: S. cerevisiae cln2 rad14 strain, stronger effect = higher value. The procedure, abridged: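 The screen exposed genetically defined yeast (cln2 rad14) to test compounds and scored growth inhibition relative to vehicle-treated controls.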
A short description of assay [5]: NCI Yeast Anticancer Drug Screen. Data for the bub3 strain (AID 167). The note with it: S. cerevisiae bub3 mutant strain, stronger effect = higher value. An outline of the steps: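 Growth of a checkpoint-deficient yeast mutant is measured after compound exposure. Values represent inhibition relative to vehicle.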
Assay [6] can be described thus: NCI Yeast Anticancer Drug Screen. Data for the mlh1 rad18 strain (AID 175). The note with it: S. cerevisiae mlh1 rad18 strain growth inhibition, stronger effect = higher value. An outline of the steps: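 Compound-treated yeast growth, normalised to vehicle controls. Strain bears defined DNA repair mutations.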
Where [7] appears, read: at 5.0 µM (retest, dose inferred, filed as 0.5).
Where [8] appears, read: at 50.0 µM (retest, dose inferred, filed as 5.0).

“And” between values parts separate entries of the source, which are not always exact repeats. Identical values can stand only once. About 79,000 compounds went through this panel and 15% of them were active in at least one assay; those are over-represented in the sample as a whole. A number with no mark means an inactive call. The source made the active and inactive calls. Rule as the data show it: active = growth inhibition above about 70%; inactive = the rest.

Turning to `C[N-]c1nnnn1C.[Au+].c1ccc([PH+](c2ccccc2)c2ccccc2)cc1`, the growth inhibition is 99% (active) in assay [1] (setting [7]); 97% (active) in assay [1] (setting [8]); 96.3% (active) in assay [1] (at 50.0 µM); 99% (active) in assay [2] (setting [7]); 95% (active) in assay [2] (setting [8]); 97.9% (active) in assay [2] (at 50.0 µM). Besides, the growth inhibition in assay [3] (setting [7]) was 99% (active); in assay [3] (setting [8]), 97% (active); in assay [3] (at 50.0 µM), 97% (active); in assay [4] (setting [7]) it was 96% (active); in assay [4] (setting [8]), 95% (active); in assay [4] (at 50.0 µM), 97.2% (active). The growth inhibition was 98% (active) in assay [5] (setting [7]); 96% (active) in assay [5] (setting [8]); 96% (active) in assay [5] (at 50.0 µM); 97% (active) in assay [6] (setting [7]); 94% (active) in assay [6] (setting [8]); 97% (active) in assay [6] (at 50.0 µM).
`N=P(c1ccccc1)(c1ccccc1)c1ccccc1.[O]=[Cr](=[O])([OH])[O][Cr](=[O])(=[O])[OH]`: the growth inhibition in assay [1] (setting [7]) was 9%; in assay [1] (setting [8]) it was 80% (active); in assay [1] (at 50.0 µM), 71.3% (active); in assay [2] (setting [7]), 5%; in assay [2] (setting [8]) it was 76% (active); in assay [2] (at 50.0 µM), 26.4%. Moreover, the growth inhibition in assay [3] (setting [7]) is 16%; in assay [3] (setting [8]) it was 91% (active); in assay [3] (at 50.0 µM), 37.3%; in assay [4] (setting [7]), -4%; in assay [4] (setting [8]), 50%; in assay [4] (at 50.0 µM), 8.95%. The growth inhibition in assay [5] (setting [7]) was -4%; in assay [5] (setting [8]), 81% (active); in assay [5] (at 50.0 µM), 11.2%; in assay [6] (setting [7]), 4%; in assay [6] (setting [8]), 57%; in assay [6] (at 50.0 µM), 53.2%.
With `Oc1c(-c2ccccc2)cc(-[n+]2c(-c3ccccc3)cc(-c3ccccc3)cc2-c2ccccc2)cc1-c1ccccc1`, the growth inhibition in assay [1] (setting [7]) is 97% (active); in assay [1] (setting [8]), 99% (active); in assay [1] (at 50.0 µM) it was 91.7% (active); in assay [2] (setting [7]), 98% (active); in assay [2] (setting [8]), 99% (active); in assay [2] (at 50.0 µM) it was 92.7% (active). For the same compound, the growth inhibition in assay [3] (setting [7]) is 98% (active); in assay [3] (setting [8]) it was 99% (active); in assay [3] (at 50.0 µM) it was 89.6% (active); in assay [4] (setting [7]), 98% (active); in assay [4] (setting [8]), 98% (active); in assay [4] (at 50.0 µM), 89.8% (active). Also, the growth inhibition in assay [5] (setting [7]) is 99% (active); in assay [5] (setting [8]) it was 99% (active); in assay [5] (at 50.0 µM), 89.8% (active); in assay [6] (setting [7]) it was 98% (active); in assay [6] (setting [8]) it was 99% (active); in assay [6] (at 50.0 µM), 91.5% (active).
On to `CC[C@@]1(O)C(=O)OCc2c1cc1n(c2=O)Cc2cc3cc4c(cc3nc2-1)OCO4`, for which the growth inhibition was 95% (active) in assay [1] (setting [7]); 92% (active) in assay [1] (setting [8]); 72.4% (active) in assay [1] (at 50.0 µM); 97% (active) in assay [2] (setting [7]); 94% (active) in assay [2] (setting [8]); 81.3% (active) in assay [2] (at 50.0 µM). In addition, the growth inhibition in assay [3] (setting [7]) is 91% (active); in assay [3] (setting [8]), 85% (active); in assay [3] (at 50.0 µM), 80.9% (active); in assay [4] (setting [7]) it was 48%; in assay [4] (setting [8]), 47%; in assay [4] (at 50.0 µM) it was 71.7% (active). Moreover, the growth inhibition in assay [5] (setting [7]) is 85% (active); in assay [5] (setting [8]) it was 83% (active); in assay [5] (at 50.0 µM) it was 74.3% (active); in assay [6] (setting [7]) it was 91% (active); in assay [6] (setting [8]) it was 89% (active); in assay [6] (at 50.0 µM), 34.4%.
On to `Oc1c(Cl)c(Cl)c(Cl)c(Cl)c1Cl`, for which the growth inhibition is 14% and 30% in assay [1] (setting [7]); 99% (active) and 100% (active) in assay [1] (setting [8]); 80.8% (active) and 99% (active) in assay [1] (at 50.0 µM); 16% and 23% in assay [2] (setting [7]); 100% (active) and 99% (active) in assay [2] (setting [8]); 99.8% (active) and 99% (active) in assay [2] (at 50.0 µM). For the same compound, the growth inhibition in assay [3] (setting [7]) was 13% and 39%; in assay [3] (setting [8]) it was 98% (active) and 99% (active); in assay [3] (at 50.0 µM), 97.5% (active) and 99.2% (active); in assay [4] (setting [7]), 15% and 30%; in assay [4] (setting [8]) it was 99% (active); in assay [4] (at 50.0 µM) it was 99% (active). Besides, the growth inhibition was 5% and 13% in assay [5] (setting [7]); 99% (active) in assay [5] (setting [8]); 99.4% (active) and 99% (active) in assay [5] (at 50.0 µM); 21% and 40% in assay [6] (setting [7]); 99% (active) in assay [6] (setting [8]); 90% (active) and 99% (active) in assay [6] (at 50.0 µM).
Consider `CCCCN(CCCC)CCc1ccc(OC(=O)c2ccc(N)cc2)cc1`, for which the growth inhibition in assay [1] (setting [7]) is 27%; in assay [1] (setting [8]) it was 76% (active); in assay [1] (at 50.0 µM) it was 82.5% (active); in assay [2] (setting [7]) it was 23%; in assay [2] (setting [8]) it was 80% (active); in assay [2] (at 50.0 µM), 70.7% (active). The growth inhibition in assay [3] (setting [7]) is 46%; in assay [3] (setting [8]) it was 90% (active); in assay [3] (at 50.0 µM) it was 91.2% (active); in assay [4] (setting [7]), 42%; in assay [4] (setting [8]), 73% (active); in assay [4] (at 50.0 µM) it was 90.2% (active). The growth inhibition in assay [5] (setting [7]) was 50%; in assay [5] (setting [8]), 84% (active); in assay [5] (at 50.0 µM), 79% (active); in assay [6] (setting [7]) it was 32%; in assay [6] (setting [8]) it was 78% (active); in assay [6] (at 50.0 µM), 84.8% (active).
`CCOP(=O)(CP(=O)(OCC)OCC)OCC.[Cl][Sn]([Cl])([c]1ccccc1)[c]1ccccc1`: the growth inhibition is 11% in assay [1] (setting [7]); 99% (active) in assay [1] (setting [8]); 98.8% (active) in assay [1] (at 50.0 µM); -4% in assay [2] (setting [7]); 99% (active) in assay [2] (setting [8]); 98.9% (active) in assay [2] (at 50.0 µM). The growth inhibition in assay [3] (setting [7]) was 7%; in assay [3] (setting [8]) it was 97% (active); in assay [3] (at 50.0 µM), 99.1% (active); in assay [4] (setting [7]), 7%; in assay [4] (setting [8]) it was 96% (active); in assay [4] (at 50.0 µM), 98.1% (active). Also, the growth inhibition was 19% in assay [5] (setting [7]); 98% (active) in assay [5] (setting [8]); 97.8% (active) in assay [5] (at 50.0 µM); 1% in assay [6] (setting [7]); 98% (active) in assay [6] (setting [8]); 99% (active) in assay [6] (at 50.0 µM).
Regarding `CC(=O)[O][Hg][c]1cc2c(cc1O)Cc1cc([N+](=O)[O-])ccc1-2`, the growth inhibition is 95% (active) in assay [1] (setting [7]); 98% (active) in assay [1] (setting [8]); 93.5% (active) in assay [1] (at 50.0 µM); 99% (active) in assay [2] (setting [7]); 99% (active) in assay [2] (setting [8]); 98% (active) in assay [2] (at 50.0 µM). Besides, the growth inhibition in assay [3] (setting [7]) was 99% (active); in assay [3] (setting [8]), 99% (active); in assay [3] (at 50.0 µM) it was 86.2% (active); in assay [4] (setting [7]), 76% (active); in assay [4] (setting [8]), 98% (active); in assay [4] (at 50.0 µM), 94.1% (active). Moreover, the growth inhibition in assay [5] (setting [7]) is 99% (active); in assay [5] (setting [8]), 98% (active); in assay [5] (at 50.0 µM), 97.6% (active); in assay [6] (setting [7]), 99% (active); in assay [6] (setting [8]), 99% (active); in assay [6] (at 50.0 µM) it was 96.5% (active).
For the compound `CO/C(N)=C(\C#N)N=Cc1cccnc1`, the growth inhibition is 25% in assay [1] (setting [7]); 26% in assay [1] (setting [8]); 29.6% in assay [1] (at 50.0 µM); 25% in assay [2] (setting [7]); 30% in assay [2] (setting [8]); 80.2% (active) in assay [2] (at 50.0 µM). Further, the growth inhibition in assay [3] (setting [7]) was 20%; in assay [3] (setting [8]), 32%; in assay [3] (at 50.0 µM), 36.7%; in assay [4] (setting [7]), 26%; in assay [4] (setting [8]), 25%; in assay [4] (at 50.0 µM), 15.4%. The growth inhibition is 29% in assay [5] (setting [7]); 47% in assay [5] (setting [8]); 48.2% in assay [5] (at 50.0 µM); 29% in assay [6] (setting [7]); 25% in assay [6] (setting [8]); -25.4% in assay [6] (at 50.0 µM).
